Assay [1] can be described thus: qHTS assay to identify small molecule agonists of the estrogen receptor alpha (ER-alpha) signaling pathway in the presence of an antagonist - cell viability counter screen (AID 1259386).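 Note: cells exposed to compounds for 22 h at 37 °C before the viability read; nearly all actives have a fitted effect of over 30% in size.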 Note: potency is the fitted concentration of half-maximal effect. In short, it runs like this:
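The test measures whether compounds kill ER-alpha reporter cells (VM7Luc4E2) under antagonist co-treatment (ICI-182,780, 10.0nM). Fluorescence from CellTiter-Fluor is read after a 22hr exposure.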
For orientation: In qHTS, concentration-response curves come from the screen itself.

Assay [2] can be described thus: qHTS assay to identify small molecule antagonists of the progesterone receptor (PR) signaling pathway - cell viability counter screen (AID 1346798). Note: series mostly up to about 92 µM; nearly all actives have a fitted effect of over 50% in size. The method in brief: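 In the same plates used for the beta-lactamase readout, cell viability of compound- and R5020-treated PR-UAS-bla HEK293T cells (16 hr, 37C) was assessed by CellTiter-Glo luminescence.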
Assay [3] is described as follows: qHTS assay to identify small molecule agonists of the progesterone receptor (PR) signaling pathway - cell viability counter screen (AID 1346799; calls by dose curve; note: nearly all actives have a fitted effect of over 45% in size; note: potency is the fitted concentration of half-maximal effect). In short, it runs like this:
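Multiplexed viability read: CellTiter-Glo luminescence, 30 min RT, following LiveBLAzer FRET measurement on PR-UAS-bla HEK293T cells exposed to compounds 16 hr.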

A short description of assay [4]: qHTS assay to identify small molecule antagonists of the TGF-beta/Smad signaling pathway - cell viability counter screen (AID 1346824). Note: nearly all actives have a fitted effect of over 50% in size. In short, it runs like this:
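SBE-bla HEK 293T cells, incubated overnight, then compound plus 0.25 ng/mL TGF-beta1 (stock added) for 5 hr at 37 C. Viability was read in the same wells by CellTiter-Glo luminescence after 30 min at room temperature.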

A short description of assay [5]: qHTS assay to identify small molecule agonists of the TGF-beta/Smad signaling pathway (AID 1346859; active = well fitted activation curve with a large enough effect in the signal ratio in the repeat runs, not every such curve was filed as active; the % refers to the signal ratio; note: series mostly up to about 77 µM). The method in brief:
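Screening used HEK 293T SBE-bla cells at 4,000/well. Test agents: 5 hr, 37 C. Detection: FRET substrate, 2 hr RT, then excitation 405 nm with emissions at 460 and 530 nm.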

The target of assay [6] is Thyrotropin-releasing hormone receptor (Homo sapiens) (UniProt P34981). Kind of assay: qHTS assay to identify small molecule antagonists of the thyrotropin-releasing hormone receptor (TRHR) signaling pathway (AID 1346877; active = well fitted inhibition curve with a large enough effect in the repeat runs, not every such curve was filed as active; note: series mostly up to about 51 µM). In short, it runs like this:
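Overnight-plated (18 h, 37 °C) HEK293 cells expressing TRHR were dye-loaded 2 h, treated with compound, then stimulated with TRH at 1 nM final. Fluorescence intensity was captured every second for 3 min.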

The target is the same in assay [7]. Kind of assay: qHTS assay to identify small molecule agonists of the thyrotropin-releasing hormone receptor (TRHR) signaling pathway (AID 1346891; calls by dose curve; note: series mostly up to about 58 µM). In short, it runs like this:
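Readout was intracellular calcium fluorescence in TRHR-Hek293 cells. Cells were incubated 18 h, dye-loaded 2 h at 37 °C, and treated with compound in agonist mode.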

For assay [8], the target named is Progesterone receptor (Homo sapiens) (UniProt P06401). The experiment in a line: qHTS assay to identify small molecule agonists of the progesterone receptor (PR) signaling pathway (AID 1346784; calls by dose curve; note: nearly all actives have a fitted effect of over 30% in size). In short, it runs like this: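 Reporter assay, GripTite PR-UAS-bla HEK 293T cells: 16 hr exposure to DMSO-dissolved compounds at 37C, 5% CO2, in steroid-depleted (2% charcoal-stripped FBS) medium; beta-lactamase measured by FRET fluorescence.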
Sequence of Progesterone receptor (Homo sapiens) (P06401 whole entry, looked up): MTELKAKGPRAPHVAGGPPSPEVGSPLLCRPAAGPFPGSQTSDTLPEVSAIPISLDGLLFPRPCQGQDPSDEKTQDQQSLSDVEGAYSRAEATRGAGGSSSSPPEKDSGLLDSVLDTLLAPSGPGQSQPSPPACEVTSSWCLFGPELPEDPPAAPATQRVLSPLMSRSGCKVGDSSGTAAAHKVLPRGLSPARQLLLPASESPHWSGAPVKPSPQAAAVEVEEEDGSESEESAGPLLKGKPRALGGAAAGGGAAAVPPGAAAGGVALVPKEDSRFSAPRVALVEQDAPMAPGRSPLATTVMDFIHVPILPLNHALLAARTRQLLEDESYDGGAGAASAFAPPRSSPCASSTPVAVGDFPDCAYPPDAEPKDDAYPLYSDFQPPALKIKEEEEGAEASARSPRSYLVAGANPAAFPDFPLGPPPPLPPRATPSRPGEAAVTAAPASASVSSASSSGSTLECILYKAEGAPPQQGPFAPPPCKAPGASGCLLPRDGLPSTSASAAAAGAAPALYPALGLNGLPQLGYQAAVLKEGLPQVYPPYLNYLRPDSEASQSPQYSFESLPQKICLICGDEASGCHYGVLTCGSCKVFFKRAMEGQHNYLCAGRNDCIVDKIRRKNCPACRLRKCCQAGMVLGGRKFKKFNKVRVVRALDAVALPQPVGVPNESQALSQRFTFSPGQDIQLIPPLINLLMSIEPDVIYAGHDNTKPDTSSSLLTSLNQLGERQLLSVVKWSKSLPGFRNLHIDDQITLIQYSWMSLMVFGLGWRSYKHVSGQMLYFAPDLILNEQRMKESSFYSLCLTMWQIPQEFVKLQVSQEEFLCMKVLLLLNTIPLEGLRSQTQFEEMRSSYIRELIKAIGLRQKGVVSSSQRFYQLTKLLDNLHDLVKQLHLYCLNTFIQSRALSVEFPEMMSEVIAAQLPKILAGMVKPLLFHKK

For assay [9] the target is unchanged. The experiment in a line: qHTS assay to identify small molecule antagonists of the progesterone receptor (PR) signaling pathway (AID 1346795; active = well fitted inhibition curve with a large enough effect in the signal ratio in the repeat runs, not every such curve was filed as active; the % refers to the signal ratio). The method in brief: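 Stimulus R5020 at 1 nM final; cells HEK293T PR-UAS-bla; medium with 2% charcoal-stripped FBS; compound exposure 16 hr at 37C, 5% CO2; detection by FRET beta-lactamase substrate, 2 hr, room temperature.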

A short description of assay [10]: qHTS assay to identify small molecule agonists of the TGF-beta/Smad signaling pathway - cell viability counter screen (AID 1346829). Note: top concentration of the series differs between compounds; nearly all actives have a fitted effect of over 45% in size. The method in brief: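 Here the cytotoxicity of library compounds is measured in SBE-bla HEK 293T cells treated for 5 hr, using CellTiter-Glo added to wells already read for the beta-lactamase reporter.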

From PubChem BioAssay (Tox21) come the findings set out here.

Where “and” joins values, the source holds several entries; their conditions need not be identical. Equal values may be shown once. Records with an inconclusive call do not appear. Where a structure was tested more than once in an assay, its records may differ in their call. Calls of active or inactive are those of the source. Unless noted, calls come from the whole dose curve; as a rule, active = well fitted curve in the direction sought with a large enough effect in the repeat runs; inconclusive = weak or mixed curves; inactive = no such curve, though single readings can be large; an effect the other way counts as inactive or inconclusive.

Sequence of Thyrotropin-releasing hormone receptor (Homo sapiens) (P34981 whole entry, looked up): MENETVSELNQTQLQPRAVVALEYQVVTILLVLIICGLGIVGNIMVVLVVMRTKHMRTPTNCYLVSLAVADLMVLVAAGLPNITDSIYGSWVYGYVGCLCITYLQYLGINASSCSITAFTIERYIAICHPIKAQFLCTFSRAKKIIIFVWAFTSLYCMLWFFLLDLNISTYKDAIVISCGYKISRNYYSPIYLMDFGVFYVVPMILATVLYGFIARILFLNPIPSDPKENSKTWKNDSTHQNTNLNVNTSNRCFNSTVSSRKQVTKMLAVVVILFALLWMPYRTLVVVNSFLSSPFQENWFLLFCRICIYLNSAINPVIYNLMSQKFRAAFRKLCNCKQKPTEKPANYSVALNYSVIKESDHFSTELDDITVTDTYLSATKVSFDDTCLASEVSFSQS

`Nc1ccn([C@H]2CC[C@@H](CO)O2)c(=O)n1`: the Potency result in assay [1], in assay [2] and in [3] was “inactive” each time. For the same molecule, the result in assay [4], in assay [5], in assay [6] and in assay [7] was inactive.

With `Cc1ccccc1C(OCCN(C)C)c1ccccc1` (configuration not stated), the Potency result in [1], in [8] and in assay [3] was “inactive” in each case. For the same molecule, the molecule was classed as inactive in assay [9], in [4], in assay [5], in assay [6] and in assay [7].

In the case of `CCOc1ccc(NC(=O)CC(C)O)cc1` (configuration not stated), the Potency result in assay [1], in assay [8], in [2] and in assay [3] was “inactive” throughout. For the same molecule, the outcome in assay [9], in assay [4], in [5], in assay [6] and in [7] was inactive.

As for `CC(=O)NS(=O)(=O)c1ccc(N)cc1`, the Potency result in assay [1], in assay [8], in assay [2] and in [3] was “inactive” throughout. Moreover, the call in assay [9], in assay [4], in assay [5], in assay [6] and in assay [7] was inactive.

For the molecule `Cn1cc[nH]c1=S`, the Potency result in [1] and in assay [8] was “inactive” in each case. Besides, the molecule was called inactive in assay [9], in assay [4] and in assay [5]. The Potency in [3] is 43.2 µM (active) and inactive.

For the molecule `O=S(=O)(O)c1ccc2cc(O)ccc2c1`, the Potency result in [1], in assay [8], in assay [2] and in assay [3] was “inactive” throughout. In addition, the result in [9], in [4], in assay [5], in assay [6] and in assay [7] was inactive.

`O=C(C1CCCCC1)N1CC(=O)N2CCc3ccccc3C2C1` (configuration not stated): the Potency entry in assay [1], in assay [8], in assay [2] and in assay [3] was “inactive” throughout. For the same molecule, the outcome in assay [9], in assay [4], in assay [6] and in [7] was inactive.

Take `Cc1noc(NS(=O)(=O)c2ccc(N)cc2)c1C`: the Potency result in [1], in assay [8], in [2] and in assay [3] was “inactive” throughout. Besides, the call in [9], in [5], in assay [6] and in assay [7] was inactive.

With `O=C(c1ccccc1)c1ccccc1`, the Potency entry in [1], in assay [8], in assay [2] and in assay [3] was “inactive” throughout. Also, the call in [9] and in assay [5] was inactive.

Regarding `Oc1ccc(/C=C/c2cc(O)cc(O)c2)cc1`, the Potency entry in assay [1], in assay [2] and in assay [3] was “inactive” throughout. The call in assay [4], in [5], in assay [6] and in assay [7] was inactive.

On to `Cc1cc(=O)[nH]c(=S)[nH]1`, for which the Potency entry in assay [1], in assay [8], in assay [2] and in [3] was “inactive” throughout. In addition, the molecule was classed as inactive in [9], in assay [4], in assay [5], in assay [6] and in [7].

`Cc1cc(=O)n(-c2ccccc2)n1C`: the Potency result in assay [1], in assay [8], in assay [2] and in assay [3] was “inactive” in each case. Besides, the molecule was called inactive in assay [9], in [4], in assay [5], in assay [6] and in [7].

With `COc1ccc2[nH]cc(CCNC(C)=O)c2c1`, the Potency entry in [1], in [8], in assay [2] and in [3] was “inactive” throughout. For the same molecule, the molecule was called inactive in assay [9], in [4], in [5], in assay [6] and in [7].

For `CC(=O)OCC(COC(C)=O)OC(C)=O`, the Potency entry in [1], in assay [8], in [2] and in assay [3] was “inactive” each time. Further, the outcome in assay [9], in assay [4], in assay [5], in [6] and in [7] was inactive.

On to `O=C(O)/C=C\C(=O)O`, for which the Potency entry in assay [1], in assay [8], in [2] and in assay [3] was “inactive” each time. Moreover, the molecule was called inactive in assay [9], in assay [4], in assay [5], in assay [6] and in [7].

As to `CCCCCCCCCCCCCCCC(=O)O`, the Potency entry in assay [1], in assay [8], in assay [2] and in assay [3] was “inactive” throughout. Also, the molecule was classed as inactive in assay [9], in assay [4], in assay [5], in assay [6] and in assay [7].

As to `O=C(O)c1[nH]n(-c2ccc(S(=O)(=O)O)cc2)c(=O)c1N=Nc1ccc(S(=O)(=O)O)cc1`, in assay [1], the Potency was 29.8 µM (active) and 61.3 µM (active) and 25.5 µM (active). Besides, the Potency entry in [2], in assay [3] and in assay [10] was “inactive” each time. The molecule was classed as inactive in [4], in [5], in assay [6] and in assay [7].

On to `Cc1ccc(S(=O)(=O)NC(=O)NN2CCCCCC2)cc1`, for which the Potency result in assay [1], in assay [8], in [2] and in assay [3] was “inactive” in each case. Further, the molecule was called inactive in assay [9], in assay [4], in assay [5], in [6] and in assay [7].

As to `O=C(O)c1cccnc1`, the Potency entry in assay [1], in [8], in assay [2] and in assay [3] was “inactive” throughout. For the same molecule, the result in [9], in [4], in assay [5], in [6] and in assay [7] was inactive.
